Assay outcomes deposited in PubChem BioAssay by Broad Institute.
This is one part of a sample in which hits are shown more often than they occur.
BL2 CD40 inh: CD40 pathway inhibition in BL2 cells; inhibition, % at 10 µM; 83,000 compounds, 0.94% hits; BL2 NF-kB luciferase reporter, CD40L-induced, 4 h;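 active means mean inhibition of at least 50% with a set share of replicates also reaching that level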;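 further: 0% = neutral control wells and 100% = IKK inhibitor VII at 50 µM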
* marks the source's active call; other numbers are inactive results; [ ] = dose if it differs, or a comment.

SMILES	BL2 CD40 inh
Cn1c(O)c(C=NCCc2c[nH]c3ccccc23)c(=O)n(C)c1=O	-4
C[C@@H]1CN([C@@H](C)CO)C(=O)c2c(c3ccccc3n2C)-c2ccccc2CO[C@@H]1CN(C)C(=O)Oc1ccccc1	0
O=C(CCCOc1ccc(Cl)cc1Cl)N1CCC2(CC1)OCCO2	-27
OC[C@H]1Nc2ccc(C#Cc3cccnc3)cc2[C@H]2NCC[C@H]21	1[25 µM]
COc1ccc(-c2cc(=NCCCCCC(=O)O)c3cc(C)ccc3o2)cc1	-64
NC(Cc1ccccc1)c1csc(Nc2ccccn2)n1 (stereo unspecified)	-31
Nc1c2c(nc3sc4c(c13)CCCCC4)CCCC2	-97
CCC(CO)NC(=O)C1C=C2c3cccc4[nH]cc(c34)CC2N(C)C1 (stereo unspecified)	-2[25 µM]
C[C@]12CC[C@@H]3c4ccc(O)c(O)c4CC[C@H]3[C@@H]1CC[C@@H]2O	25
O=C(C1CC1)N1C[C@@H]2N[C@H](C1)C2c1ccc(-c2cncnc2)cc1 (stereo partly specified)	-1
CCn1ccnc1CN1CCCC(C(=O)c2cc(F)ccc2OC)C1 (stereo unspecified)	14
Cc1ccc(-n2c(C)cc(/C=C3/C(=O)NC(=O)N(C)C3=O)c2C)cc1	-15
OCC1OC(n2cnc3cc(Cl)c(Cl)cc32)C(O)C1O (stereo unspecified)	47*
O=C1CNC[C@H]2[C@H](c3ccc(Br)cc3)[C@H](CO)N12	0[25 µM]
COc1ccc(OC(=O)N(C)C[C@@H]2OCc3cnnn3CCCC(=O)N([C@H](C)CO)C[C@@H]2C)cc1	2
CC1CN1P(=O)(Oc1ccc2ccccc2c1)N1CC1C (stereo unspecified)	-7
C[C@H]1CN([C@@H](C)CO)C(=O)CCCn2cc(nn2)CO[C@H]1CN(C)C(=O)Oc1cccc2ccccc12	-6[25 µM]
c1cc(CCN2CCCC2)ccn1	5
O=C1CC(=O)N(c2ccccc2)C(=O)N1c1ccccc1	-10
COC1=CC(=O)OC(/C=C/c2ccccc2)C1 (stereo unspecified)	-46
CC(=O)OC12COC1CC(O)C1(C)C(=O)C(O)C3=C(C)C(O)CC(O)(C(OC(=O)c4ccccc4)C21)C3(C)C (stereo unspecified)	-23
O=C1CC(c2cccnc2)=NN1c1ccc(Cl)cc1Cl	-2
CC(C)CC(=O)Nc1ccc(S(=O)(=O)N2CC3CC(C2)c2cccc(=O)n2C3)cc1 (stereo unspecified)	-2
O=C(O)[C@@H]1[C@@H](CO)[C@@H]2Cn3c(ccc(-c4ccncc4)c3=O)[C@H]1N2C(=O)C1CCCCC1	5
Cc1ccc2nc(N3CCC(C(=O)N4CCC5(CC4)OCCO5)CC3)sc2c1	-47
SMILES	BL2 CD40 inh
CCN(CCCl)c1cc(CN(C)C)cc(NC(=O)c2ccc(C(=O)Nc3cc(CN(C)C)cc(N(CC)CCCl)c3)cc2)c1	108*
Clc1ccc(CSC(Cn2ccnc2)c2ccc(Cl)cc2Cl)cc1 (stereo unspecified)	49*
CC1OC(OC2C(O)CC(OC3C(O)CC(OC4CCC5(C)C(CCC6C5CCC5(C)C(C7=CC(=O)OC7)C(O)CC65O)C4)OC3C)OC2C)CC(O)C1O (stereo unspecified)	58*
CCOC(=O)c1c(C)n(Cc2ccco2)c2c1cc(O)c1ccccc12	2
CC1=NNC(=O)C1Br (stereo unspecified)	52*
Cc1[nH]c2ccccc2c1C1=CCNCC1	3
CC=Cc1ccc2n(c1=O)C[C@H]1[C@H](CO)[C@@H](C(=O)OC)[C@@H]2N1C(=O)CC1CC1 (mixture of isomers)	-2[25 µM]
CCCCCc1cc(O)c2c3c(c(=O)oc2c1)CN(C)CC3	-9
OC1/C(=C/c2ccccc2C(F)(F)F)N2CCC1CC2 (stereo unspecified)	11
COc1ccc2[nH]c(C)c(CCNCc3cn(C)c4ccccc34)c2c1	25
O=C(C1CC1)N1C[C@@H]2N[C@H](C1)[C@@H]2c1ccc(-c2ccncc2)cc1	70*
CC(C)=CCSc1nnc([C@@H](N)Cc2c[nH]c3ccccc23)o1	2
Nc1c2c(nc3sc4c(c13)CCCC4)CCCC2	-85
CN1CCCC2c3ccccc3CCC21 (stereo unspecified)	1
COc1cccc(-c2ccc3n(c2=O)C[C@@H]2[C@@H](CO)[C@H](C(=O)O)[C@H]3N2Cc2ccccc2F)c1	-3[25 µM]
Cc1ccc2c(c1)C1CN(C)CCC1N2C(=O)COc1ccc(S(=O)(=O)N2CCOCC2)cc1 (stereo unspecified)	2
Cc1ccc(OC(=O)N(C)C[C@H]2OCc3ccccc3-c3c(n(C)c4ccccc34)C(=O)N([C@H](C)CO)C[C@H]2C)cc1	38[25 µM]
C=C1C(C)C2C(Cc3ccccc3)NC(=O)C23OC(=O)/C=C/C(O)CCCC(C)C/C=C/C3C1O (stereo unspecified)	-62
O=C(Cc1ccncc1)N1CCCCN2[C@@H](CO)[C@@H](c3ccc(-c4ccncc4)cc3)[C@@H]2C1	-5[25 µM]
C[C@@H]1O[C@@H](O[C@H]2C[C@@H](O)[C@]3(CO)[C@H]4[C@H](O)C[C@]5(C)[C@@H](C6COC(=O)C6)CC[C@]5(O)[C@@H]4CC[C@]3(O)C2)[C@H](O)[C@H](O)[C@H]1O (stereo partly specified)	67*
COc1cc2cc(C(=O)N3CC(COS(C)(=O)=O)c4ccc(O)cc43)[nH]c2c(OC)c1OC (stereo unspecified)	91*
O=C(CCN1CC2CCC(CC2)C1)c1cccs1	5
O=c1c2ccccc2nc(/C=C/c2ccc3c(c2)OCO3)n1-c1ccccc1	-10
Nc1ccc(N=Nc2ccccc2)cc1	-62
COc1cccc(-c2ccc([C@@H]3[C@@H](CO)N4CCCCN(C(=O)Cc5ccncc5)C[C@H]34)cc2)c1	1[25 µM]
SMILES	BL2 CD40 inh
O=C1CN=C(c2ccccc2F)c2cc(Cl)ccc2N1	8
COc1ccccc1OCC#CCN1CCOCC1	1
CC1=CC2OC3CC4OC(=O)C=CC=CC(C(C)O)OCC(O)C5(C)OC5C(=O)OCC2(CC1O)C4(C)C31CO1 (stereo unspecified)	86*
N#CC(C#N)=NNc1cccc(Cl)c1	75*[25 µM]
CC12CCC3C(CCC4(O)CC(O)CCC34C=O)C1(O)CCC2C1=CC(=O)OC1 (stereo unspecified)	75*
CC1=C(O)C(=O)C=C2C1=CC=C1C2(C)CCC2(C)C3CC(C)(C(=O)O)CCC3(C)CCC12C (stereo unspecified)	110*
C=C(C)CN1CC[C@]23c4c5ccc(O)c4O[C@H]2c2[nH]c4ccccc4c2C[C@@]3(O)C1C5	39[25 µM]
C[C@]12CCC3C(CC[C@H]4C[C@@H](O)CC[C@]34C)C1C[C@@H](O)[C@@H]2O (stereo partly specified)	1
Oc1ccc2c3c1OC1c4[nH]c5ccccc5c4CC4(O)C(C2)N(CC2CC2)CCC314 (stereo unspecified)	-18[25 µM]
CC(=O)OC1C(=O)OCC23CCC4(C)OC4C2OC2CC(OC(=O)C=CC=CC(=O)OCCC1C)C3(C)C21CO1 (stereo unspecified)	68*
COC(=O)c1ccc(NC(=O)NC(=O)Oc2ccccc2)cc1	3
C[N+](C)(C)CCc1ccc(O)cc1	12
COc1ccc2[nH]c3c(c2c1)CCN=C3C	58*
C[C@]12CC[C@@H](O)C[C@@H]1CC[C@@H]1[C@@H]2CC[C@]2(C)C(=O)CC[C@@H]12	12
O=C(c1cc2ccccn2n1)N1CCC2(CC1)OCCO2	-5
